The record followed here is PubChem BioAssay.

A number with no mark means an inactive call. How the calls were made is not given here.

For the assay, the target named is Pantothenate synthetase (Mycobacterium tuberculosis (strain ATCC 25618 / H37Rv)) (UniProt P9WIL5). Kind of assay: Recombinant Mtb pantothenate synthetase (PanC) inhibitors, coupled enzyme, confirmatory (AID 375).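 Further: 0% = full reaction with vehicle and 100% = no enzyme background.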 To be noted: coupled enzyme assay; at 10 µM, hits give high values.
Pantothenate synthetase (Mycobacterium tuberculosis (strain ATCC 25618 / H37Rv)), sequence (P9WIL5 whole entry, looked up): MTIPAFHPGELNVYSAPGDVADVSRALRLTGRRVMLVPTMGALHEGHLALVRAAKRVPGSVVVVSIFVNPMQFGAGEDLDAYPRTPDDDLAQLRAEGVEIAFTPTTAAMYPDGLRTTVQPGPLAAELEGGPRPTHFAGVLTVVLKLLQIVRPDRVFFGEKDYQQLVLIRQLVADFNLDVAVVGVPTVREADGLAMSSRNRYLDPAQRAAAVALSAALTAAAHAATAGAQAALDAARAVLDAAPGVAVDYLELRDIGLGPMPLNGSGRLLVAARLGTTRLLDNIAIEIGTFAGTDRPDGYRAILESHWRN
As for `COCCNC(=O)CN1CCN(Cc2cccc(Cl)c2)C1=O`, the inhibition – broadly, the percentage by which the read-out fell short of the control – is 0%. With `FC(F)(F)C(F)(F)C(F)(F)c1nnc2ccc(N3CCOCC3)nn12`, the inhibition is 3%. On to `CCCc1cc(=O)[nH]c(=S)[nH]1`, for which the inhibition is 3%. On to `CC(=O)NCCOc1cccc(OCCNC(C)=O)c1`, for which the inhibition was 2%. Turning to `O=C(NCc1ccco1)c1cccc(S(=O)(=O)N2CCCCC2)c1`, the inhibition was 0%. As for `CCCN1CCN(CCCNC(=O)C2CCCN(c3nc4ccc(OCC)cc4s3)C2)CC1` (centres undefined), the inhibition was 1%. For `Cc1ccc2c(Cl)cc(Cl)c(OCc3c(C)noc3C)c2n1` the value was 0%. The same measure for `O=C(O)CN1C(=O)CNC1=O`: 0%; for `CSC1=NCCN1C(=O)c1ccc(S(=O)(=O)N2CCCC2)cc1`: 0%. As for `COc1ccc(-n2ccnc2SCC(=O)NCc2ccc3c(c2)OCO3)cc1`, the inhibition is 1%.

Regarding `O=C(C1CCN(S(=O)(=O)c2cnc[nH]2)CC1)N1CCN(c2ncccn2)CC1`, the inhibition was 0%. `CC12C(=O)N(CCC(=O)O)C(=O)C1C1C=CC2C1` (centres undefined): the inhibition was 0%.

Regarding `CCOc1cc(C2CC(=O)N3CN(C4CCCCC4)CSC3=C2C#N)ccc1O` (centres undefined), the inhibition is 0%. As to `O=C(CCN1C(=O)c2ccccc2C1=O)NCCN1CCOCC1`, the inhibition is 0%.

For the compound `CC1CCc2nn(CC(=O)NCCCN3CCOCC3)cc2C1` (centres undefined), the inhibition was 0%. The same measure for `C/C(=C(\C#N)C(=O)NCCCN1CCOCC1)N(C)C`: 0%; for `CCOc1cc(-c2nc3ccccn3c2NCC2CCCO2)ccc1O` (centres undefined): 0%.

For `O=C(CCN1CCc2ccccc2C1)Nc1ccc2c(c1)OCO2`, the inhibition was 0%. In the case of `CCN(CCCNC(=O)COc1cc(=O)n(CC)c2ccccc12)c1ccccc1`, the inhibition is 0%. Regarding `COc1ccccc1NC1=NC2(CCCC2)N=C(N)N1`, the inhibition is 0%.

Regarding `COc1ccc(C(=O)Nc2nncs2)c(OC)c1`, the inhibition was 3%.

As to `CCN(CC)CCOC(=O)c1cccc(OC)c1`, the inhibition is 0%. For `O=C(CC(C(=O)N1CCc2ccccc21)n1ccnc1)NCc1cccnc1` (centres undefined), the inhibition is 0%. The same measure for `CC1CCCC(NC(=O)CN2CCN(Cc3ccc(Cl)cc3)C2=O)C1C` (centres undefined): 7%. Consider `Cc1ccc(C2C(C#N)=C(N)Oc3cc4c(cc32)OCO4)cc1` (centres undefined), for which the inhibition was 8%. For `CCn1c(C(=O)N2CCC(C(=O)N3CCN(c4ccccn4)CC3)CC2)cc2sccc21`, the inhibition is 7%. In the case of `COc1ccccc1OC(=O)c1ccc(SC)cc1OC`, the inhibition was 2%. Take `CCOC(=O)c1[nH]c2ccccc2c1NC(=O)c1ccco1`: the inhibition was 0%.

Consider `CC(C)(C)c1ccc(C(=O)Nc2cnccn2)cc1`, for which the inhibition was 2%. Turning to `Cc1noc(/C=C/N(C)C)c1S(=O)(=O)N1CCc2ccccc21`, the inhibition is 0%. Consider `CCOc1ccc(-c2nc(S(=O)(=O)c3ccccc3)c(NCc3cccnc3)o2)cc1`, for which the inhibition is 0%. For `c1ccc(-c2nnc(OCCN3CCOCC3)c3ccccc23)cc1` the value was 0%. `COc1cc(C2N=C(c3ccccc3)NO2)cc(Br)c1O` (centres undefined): the inhibition was 4%. For `CC1(C)Cc2c(sc3c2c(=N)n(Cc2ccco2)c(=O)n3Cc2ccccc2)CO1`, the inhibition is 0%.

`Cc1nc2ccc(S(=O)(=O)NCC(=O)N3CCCCC3)cc2s1`: the inhibition is 0%.

Consider `Cc1ccc(-c2noc(-c3ccccc3C(=O)NCC3CCCO3)n2)cc1` (centres undefined), for which the inhibition is 6%. Turning to `Cc1onc(-c2ccccc2)c1C(=O)N1CCOCC1`, the inhibition was 9%. For `CC(C)(C)NS(=O)(=O)c1ccc(CCC(=O)O)cc1` the value was 0%; for `COc1ccccc1N(CC(=O)NC1CCCC1)C(=O)c1csnn1`, 1%.
